25 molecules from PubChem BioAssay (Tox21) can be followed below.

Values without a mark were called inactive. Records with an inconclusive call do not appear. Active and inactive are the calls of the source. Unless noted, the call rests on the fitted dose curve; in most records, active means well fitted curve in the direction sought with a large enough effect in the repeat runs; inconclusive means weak or mixed curves; inactive means no such curve, though single readings can be large; an effect the other way counts as inactive or inconclusive.

A short description of test [1]: qHTS assay to identify small molecule antagonists of the estrogen receptor alpha (ER-alpha) signaling pathway using the BG1 cell line in the presence of 0.1 nM 17-beta-estradiol - cell viability counter screen (AID 1259241). Further: nearly all actives have a fitted effect of over 40% in size. Further: potency means the concentration at half of the fitted maximal effect. The essentials:
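In this screen, hormone-deprived VM7Luc4E2 cells were seeded at 4,000 per well, dosed with compound and 0.1 nM estradiol final, and incubated 22 hr at 37C and 5% CO2; fluorogenic live-cell protease signal reported viability.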
A general note: qHTS replaces the single test concentration by a dilution series.

Test [2] can be described thus: qHTS assay to identify small molecule antagonists of the androgen receptor (AR) signaling pathway using the MDA cell line in the presence of 0.5 nM R1881 - cell viability counter screen (AID 1259242). Further: nearly all actives have a fitted effect of over 45% in size. Further: potency means the concentration at half of the fitted maximal effect. An outline of the steps:
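Counter screen for cytotoxicity run in the same wells as the AR antagonist reporter screen: MDA-kb2 cells were treated 16 hr with test compounds and 0.5 nM R1881, then live-cell protease activity was measured by fluorescence.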

In test [3] the target is Estrogen receptor (Homo sapiens) (UniProt P03372). The experiment in a line: qHTS assay to identify small molecule antagonists of the estrogen receptor alpha (ER-alpha) signaling pathway using the BG1 cell line in the presence of 0.1 nM 17-beta-estradiol (AID 1259244). Further: nearly all actives have a fitted effect of over 50% in size. An outline of the steps:
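Cells: VM7Luc4E2, endogenous ER-alpha, 4x ERE-luc stable. Pre-culture 5 d, phenol red-free, charcoal-stripped FBS. Plated 24 h, compound + E2 0.1 nM final, 22 h 37C/5% CO2. Readout ONE-Glo luminescence.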

Test [4] in a line: qHTS assay to identify small molecule HDAC inhibitors (AID 1259364). Further: nearly all actives have a fitted effect of over 45% in size. Further: potency means the concentration at half of the fitted maximal effect. An outline of the steps:
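Luminescence from a cell-permeant luminogenic class I/II HDAC substrate reports endogenous deacetylase activity in intact HCT-116 cells treated with compounds for 2 h.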

Test [5] in a line: qHTS assay to identify small molecule HDAC inhibitors - cell viability counter screen (AID 1259365). Further: series mostly up to about 92 µM; nearly all actives have a fitted effect of over 50% in size. An outline of the steps:
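Measured quantity is CellTiter-Glo luminescence from wild-type HCT-116 cells after compound incubation of 2hr at 37C, 5% CO2; reagent developed 30min at room temperature.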

A short description of test [6]: qHTS assay to identify small molecule antagonists of the sonic hedgehog signaling (Shh) pathway - cell viability counter screen (AID 1259367). Further: nearly all actives have a fitted effect of over 55% in size. Further: potency means the concentration at half of the fitted maximal effect. The essentials:
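Using CellTiter-Fluor, viability of Gli1-Luc reporter 3T3 cells is read by fluorescence in the wells used for the Shh luciferase assay. Treatment lasts 23 hr with conditioned medium, then reagent 1 hr at 37C.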

Test [7] in a line: qHTS assay to identify small molecule agonists of the sonic hedgehog signaling (Shh) pathway (AID 1259368; calls by dose curve; further: nearly all actives have a fitted effect of over 15% in size; further: potency means the concentration at half of the fitted maximal effect). An outline of the steps: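 3T3Gli1-Luc (NIH/3T3 clone, stable Gli1-Luc); 4 hr pre-incubation, then cpd in DMSO 24 hr, 37 C/5% CO2; luciferase reagent 30 min RT; luminescence.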
Test [8] is described as follows: qHTS assay to identify small molecule agonists of the sonic hedgehog signaling (Shh) pathway - cell viability counter screen (AID 1259366). Further: nearly all actives have a fitted effect of over 50% in size. Further: potency means the concentration at half of the fitted maximal effect. The essentials:
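In quantitative high-throughput format, 3T3 Gli1-Luc cells were exposed to compounds for 24hr and multiplexed for viability using CellTiter-Fluor, incubated 1hr at 37C before the fluorescence read.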

Test [9] in a line: qHTS assay to identify small molecule phospholipidosis (PLD) inducers (AID 1259344; active means well fitted curve in the direction sought with a large enough effect; an effect the other way counts as inactive or inconclusive). An outline of the steps: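 Fluorescent phospholipid staining (LipidTOX Red) measured by automated microscopy in fixed HepG2 cells after 24 h treatment; nuclei counterstained with Hoechst 33342; amiodarone as reference inducer.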

Estrogen receptor (Homo sapiens), sequence (P03372 whole entry, looked up): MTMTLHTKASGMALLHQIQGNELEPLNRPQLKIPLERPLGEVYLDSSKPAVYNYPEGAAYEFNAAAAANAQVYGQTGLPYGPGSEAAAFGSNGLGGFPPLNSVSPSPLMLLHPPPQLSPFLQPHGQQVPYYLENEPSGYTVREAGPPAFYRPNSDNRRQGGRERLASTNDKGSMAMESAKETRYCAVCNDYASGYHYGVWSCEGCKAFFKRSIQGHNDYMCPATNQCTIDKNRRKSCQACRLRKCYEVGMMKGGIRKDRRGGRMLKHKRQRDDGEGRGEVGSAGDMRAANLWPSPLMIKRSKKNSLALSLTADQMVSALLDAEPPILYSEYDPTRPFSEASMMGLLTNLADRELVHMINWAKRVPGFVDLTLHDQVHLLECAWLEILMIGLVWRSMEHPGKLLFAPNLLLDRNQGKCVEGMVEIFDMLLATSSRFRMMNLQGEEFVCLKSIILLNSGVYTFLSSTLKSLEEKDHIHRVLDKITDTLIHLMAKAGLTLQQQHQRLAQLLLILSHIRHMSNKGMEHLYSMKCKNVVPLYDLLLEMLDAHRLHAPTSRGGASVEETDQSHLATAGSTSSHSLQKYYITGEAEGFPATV

In the case of `CCc1ccc(Br)cc1`, the Potency result in test [1], in test [2], in test [3], in [4], in test [5] and in test [6] was “inactive” each time. For the same molecule, the Potency result in [7] is “inactive”.

Turning to `CC(C)CCOC(=O)/C=C/c1ccccc1`, the Potency entry in [1], in test [2], in test [3], in [5], in test [8] and in test [6] was “inactive” each time. Also, the Potency result in test [7] was “inactive”.

Consider `Cc1cc(C(C#N)c2ccc(Cl)cc2)c(Cl)cc1NC(=O)c1cc(I)cc(I)c1O` (stereo unspecified), for which the Potency result in test [1], in [2], in test [9], in [4], in test [5] and in test [8] was “inactive” throughout. Also, the Potency result in test [6] and in test [7] was “inactive” throughout.

Consider `OC12N=C(c3ccccc3)SC1Cc1cc(Cl)ccc12` (stereo unspecified), for which the Potency result in test [1], in test [2], in [3], in test [5] and in test [6] was “inactive” in each case. The Potency in test [4] was 27.3 µM (active); in test [7], 2.73 µM (active).

As for `CCCCOC(=O)CO`, the Potency result in test [1], in [2], in [3], in test [4], in test [5] and in [6] was “inactive” each time.

Consider `CCC(CC)C(C)CCOC(C)=O` (stereo unspecified), for which the Potency entry in test [1], in [2], in [4] and in [5] was “inactive” throughout.

For `Clc1ccnc(Cl)n1`, the Potency result in test [1], in test [2], in test [4], in test [5] and in test [8] was “inactive” in each case.

For `CCCC(=O)OCOC(=O)C1=C(C)NC(C)=C(C(=O)OC)C1c1cccc(Cl)c1Cl` (stereo unspecified), the Potency result in [1], in test [2], in test [3], in [4], in test [5] and in test [6] was “inactive” throughout. The Potency entry in [7] was “inactive”.

Turning to `COc1cc(C)ccc1O`, the Potency entry in test [1], in test [2], in [3], in [4], in test [5] and in test [6] was “inactive” in each case. In addition, in test [7], the Potency entry was “inactive”.

In the case of `Cc1nc(-c2ccc(Cl)cc2)oc1COC(C)(C)C(=O)O`, the Potency result in test [1], in [2], in test [9], in test [4], in test [5] and in test [8] was “inactive” in each case. In addition, the Potency entry in test [6] and in [7] was “inactive” each time.

Consider `CC(C)(c1cc(Br)c(OCC(Br)CBr)c(Br)c1)c1cc(Br)c(OCC(Br)CBr)c(Br)c1` (stereo unspecified), for which the Potency result in test [1], in [2], in test [3], in [4], in test [5] and in test [6] was “inactive” in each case. The Potency entry in test [7] was “inactive”.

Turning to `c1ccc(C(O[C@@H]2CCCN(CCc3ccc4c(c3)OCO4)C2)c2ccccc2)cc1`, the Potency result in [1], in [2], in [4], in test [5], in test [8] and in [6] was “inactive” in each case. Besides, the Potency result in [7] was “inactive”.

As to `COc1cc(S(=O)(=O)O)c(C)cc1N=Nc1c(O)ccc2cc(S(=O)(=O)O)ccc12`, the Potency in test [1] was 21.7 µM (active); in test [2] it was 24.3 µM (active); in [8], 27.3 µM (active); in [6], 24.3 µM (active). Further, the Potency entry in test [4] is “inactive”.

`S=C([S-])NCCNC(=S)[S-].S=C([S-])NCCNC(=S)[S-].[Mn+2].[Zn+2]`: the Potency result in test [1], in [2], in test [4], in test [5], in [6] and in [7] was “inactive” throughout.

As for `O=c1oc2cc(O)ccc2c2oc3cc(O)ccc3c12`, the Potency result in [1], in test [2] and in test [6] was “inactive” throughout. For the same molecule, the Potency in [4] was 9.29 µM (active).

`CCCC(=O)OC(C)(C)Cc1ccccc1`: the Potency result in [1], in test [2], in test [4], in test [5], in test [8] and in test [6] was “inactive” throughout. The Potency result in test [7] is “inactive”.

Regarding `Cc1cccc2cccnc12`, the Potency entry in test [1], in test [2], in test [4], in test [5], in test [8] and in test [6] was “inactive” throughout. Also, the Potency entry in test [7] was “inactive”.

For `CC(=O)[C@H]1CC[C@H]2[C@@H]3CCC4=CC(=O)CC[C@]4(C)[C@H]3CC[C@]12C`, the Potency result in test [1], in [2], in test [4], in test [5], in test [8] and in test [6] was “inactive” in each case. Besides, in test [7], the Potency result is “inactive”.

As to `C=CCCC(=O)/C=C/C1C(C)=CCCC1(C)C` (stereo unspecified), the Potency entry in [1], in test [2], in test [4], in [5], in [6] and in test [7] was “inactive” throughout.

As to `Oc1cc(Cl)cc(Cl)c1Cl`, the Potency entry in [1], in test [2], in [4], in [5], in [8] and in [6] was “inactive” in each case. For the same molecule, the Potency result in [7] was “inactive”.

Take `Cc1ccc(C(=O)O)cc1`: the Potency result in test [1], in [2], in test [4], in test [5], in [8] and in test [6] was “inactive” each time. The Potency entry in [7] is “inactive”.

Consider `COc1cccc(OC)c1C(=O)O`, for which the Potency entry in [1], in test [2], in [4], in test [5], in [8] and in test [6] was “inactive” throughout. In addition, the Potency entry in test [7] was “inactive”.

Regarding `Cc1ccc(N/N=c2\c(=O)cc/c(=N\Nc3ccc(S(=O)(=O)O)cc3)c2=O)c(C)c1`, the Potency in [1] is 27.3 µM (active); in test [2] it was 48.6 µM (active); in test [4], 19.3 µM (active); in test [6] it was 27.3 µM (active). Moreover, the Potency result in [5] and in [7] was “inactive” in each case.

Turning to `CC1(C)CCC[C@]2(C)[C@H]3CCO[C@]3(C)CC[C@@H]12`, the Potency entry in test [1], in test [2], in test [4], in test [5], in test [6] and in test [7] was “inactive” in each case.

For `O=C1NC(=O)[C@@H]2CC=CC[C@H]12`, the Potency result in test [1], in test [2], in [4], in test [5], in [6] and in [7] was “inactive” each time.
